{"source": "paper PMC5540273", "about": "(PLoS ONE, 2017);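 further: KINOMEscan kinase panel screen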", "data": [{"system": "EPHB4", "settings": "concentration: 1 μM, replicates: in singlicate; n = 1", "units": {"%Inh": "%"}, "values": [{"smiles": "Nc1ncc(-c2ccc3nccc(-c4ccncc4)c3c2)cc1S(=O)(=O)N1CCCCC1", "note": "[GSK1693850]", "%Inh": 8}, {"smiles": "COc1cccc(CC(=O)N2CCc3cc(-c4cn(C)c5ncnc(N)c45)ccc32)c1", "note": "[GSK2608899]", "%Inh": 0}, {"smiles": "CC(C)NCC(Cc1ccccc1)NC(=O)c1cc(Br)c(-c2ccnc3[nH]ccc23)s1.Cl.Cl", "note": "(stereo not shown) [GSK1383281]", "%Inh": 2}, {"smiles": "Nc1ncc(-c2cn[nH]c2)c2scc(-c3ccc4c(c3)CCN4C(=O)Cc3ccccc3)c12", "note": "[GSK2593067]", "%Inh": 0}, {"smiles": "Cc1cccc(Nc2nc(NCCN)ncc2C(N)=O)c1", "note": "[GSK1292139]", "%Inh": 0}, {"smiles": "CC(C)c1nc(-c2cccc(NS(=O)(=O)c3c(F)cccc3F)c2)c(-c2ccnc(Nc3ccc(N4CCOCC4)nc3)n2)s1.Cl", "note": "[GSK1723980]", "%Inh": 0}, {"smiles": "Cc1ccc(-c2ccc3occ(-c4ccc(S(C)=O)cc4)c3c2)nn1", "note": "(stereo not shown)", "%Inh": 6}, {"smiles": "COc1ccc(C2=C(Nc3cccc(O)c3)C(=O)NC2=O)cc1", "note": "[SB-390766]", "%Inh": 0}, {"smiles": "COc1ccc(NC(=O)c2ccoc2)cc1-c1ccc(C(=O)NCC2CC2)cc1", "note": "[GW810437]", "%Inh": 0}, {"smiles": "Cc1nn2c(=O)cc(N3CCO[C@H](C)C3)nc2n1Cc1cccc(Cl)c1Cl", "note": "[GSK2373693]", "%Inh": 5}, {"smiles": "Cl.O=C(Nc1ccc(Oc2ccc3[nH]c(NC(=O)c4ccco4)nc3c2)cc1)Nc1cc(C(F)(F)F)ccc1F", "note": "[GW683134]", "%Inh": 60}, {"smiles": "O=C(O)C(F)(F)F.O=c1[nH]ccc2nc(N[C@@H]3CCNC3)nc(Nc3ccc4c(c3)S(=O)(=O)CC4)c12", "note": "[GSK2181306]", "%Inh": 8}, {"smiles": "O=C(Nc1n[nH]c2cc(-c3cccs3)ccc12)C1CC1", "note": "[SB-731284]", "%Inh": 0}, {"smiles": "CNc1nccc(-c2ccc3c(N)n[nH]c3c2)n1", "note": "[GSK2206003]", "%Inh": 2}, {"smiles": "COc1cccc(NC(=O)NCCNc2ccnc(Nc3ccc(F)cc3)n2)c1", "note": "[GSK1379879]", "%Inh": 19}, {"smiles": "CN(c1ccc2c(c1)nc(NCc1ccccc1)n2C)c1ccnc(Nc2ccc(CS(C)(=O)=O)cc2)n1.Cl", "note": "[GW811603]", "%Inh": 2}, {"smiles": "Cc1ccc(O)cc1Nc1ccnc2cc(-c3ccc(CN4CCCCC4)o3)ccc12", "note": "[GW557777]", "%Inh": 99.7}, {"smiles": "Cc1cccc(Nc2nc(N[C@H]3CCCC[C@H]3N)ncc2C(N)=O)c1.Cl", "note": "[GSK986310]", "%Inh": 4}, {"smiles": "c1ccc(Oc2ccc(Nc3ccnc4cc(-c5ccc(CN6CCCCC6)o5)ccc34)cc2)nc1", "note": "[GW567143]", "%Inh": 7}, {"smiles": "CC(C)c1nc(-c2ccc(F)c(NS(=O)(=O)c3c(F)cccc3F)c2)c(-c2ccnc(Nc3ccc(N4CCOCC4)nc3)n2)s1", "note": "[GSK1804250]", "%Inh": 12}, {"smiles": "CCNc1nccc(-c2c(-c3ccc(F)cc3)ncn2C2CCN(C)CC2)n1", "%Inh": 0}, {"smiles": "Fc1cc(Cl)ccc1Nc1ccnc2cc(-c3ccc(CN4CCSCC4)o3)ccc12", "note": "[GW560106]", "%Inh": 50}, {"smiles": "NCCC(NC(=O)c1cc(Br)c(-c2ccnc3[nH]ccc23)s1)c1ccccc1.O=C(O)C(F)(F)F.O=C(O)C(F)(F)F", "note": "(stereo not shown) [GSK1307810]", "%Inh": 0}, {"smiles": "Cc1ccc(NC(=O)c2ccc(Cl)c(Cl)c2)cc1-c1ccc(C(=O)Nc2ccncc2)cc1", "note": "[GSK1398460]", "%Inh": 19}, {"smiles": "O=C(O)C(F)(F)F.O=c1[nH]ccc2nc(N[C@@H]3CCNC3)nc(Nc3cc(Cl)cc(Cl)c3)c12", "note": "[GSK2188764]", "%Inh": 6}, {"smiles": "Nc1ncnc2scc(-c3ccc(NC(=O)Cc4cc(F)ccc4F)cc3)c12.O=C(O)C(F)(F)F", "note": "[SB-731254-M]", "%Inh": 5}, {"smiles": "Cc1ccc(NC(=O)c2ccnc(N3CCCCC3)c2)cc1-c1ccc(C(=O)NCC2CC2)cc1", "note": "[GW775610]", "%Inh": 0}, {"smiles": "Fc1cc(Cl)ccc1Nc1ccnc2cc(-c3ccc(CN4CCOCC4)o3)ccc12", "note": "[GW560109]", "%Inh": 55}, {"smiles": "CS(=O)(=O)c1cccc(CNc2nc(Nc3ccc4c(c3)CCC(=O)N4)ncc2C(F)(F)F)c1", "%Inh": 0}, {"smiles": "Cc1cc(-c2c(-c3ccc(F)cc3)ncn2CCCN2CCOCC2)nc(N)n1", "note": "[SB-222517]", "%Inh": 10}, {"smiles": "CN1CCN(Cc2ccc(NC(=O)Nc3ccc(N(C)c4ccnc(Nc5ccc(CS(C)(=O)=O)cc5)n4)cc3)cc2)CC1.Cl", "note": "[GW827654]", "%Inh": 0}, {"smiles": "COc1cccc(C2=C(Nc3cccc(O)c3)C(=O)NC2=O)c1", "note": "[SB-390771]", "%Inh": 16}, {"smiles": "O=C(Nc1n[nH]c2nc(-c3cccc(O)c3)ccc12)C1CC1", "note": "[SB-711805]", "%Inh": 5}, {"smiles": "CN(c1ccc(NC(=O)Nc2cccc(Cl)c2)cc1)c1ccnc(N)n1.Cl", "note": "[GW830707]", "%Inh": 61}, {"smiles": "CC(=O)Nc1cn2nc(Oc3cccc(NC(=O)c4cccc(C(F)(F)F)c4)c3)ccc2n1", "%Inh": 90.9}, {"smiles": "COc1ccc(C)c(Nc2ccnc(Nc3ccc(-c4cnc[nH]4)cc3)n2)c1.Cl", "note": "[GW784041]", "%Inh": 60}, {"smiles": "Cl.Cl.NC(CNC(=O)c1cc(Br)c(-c2ccnc3[nH]ccc23)s1)c1ccccc1", "note": "(stereo not shown) [GSK1322949]", "%Inh": 3}]}]}
